From PubChem BioAssay come the findings set out here.

Calls of active or inactive are those of the source. How the calls were made is not given here.

A short description of this experiment: inhibition of Brca1/Bard1 split-luciferase complementation, confirmation, counter-screen for Mdm2/MdmX interaction inhibitor project, luminescence, single concentration (AID 504668). Particulars: Brca1/Bard1 bimolecular luciferase complementation counterscreen, at 8 µM, stronger effect = higher value.
For the molecule `CN(CC(=O)Nc1ccccc1Cl)C(=O)COC(=O)c1nc(Cl)c(Cl)c(Cl)c1Cl`, the inhibition was 30.8% (active).
Next, `Cc1ccc2c(C)nc(Nc3nc(CSc4nc5ccccc5[nH]4)cc(=O)[nH]3)nc2c1`: 32.5% (active); `Cc1ccc(S(=O)(=O)Nc2cc(-c3nn(C)c(=O)c4ccccc34)ccc2N2CCOCC2)cc1`: 29.6% (active).
Next, `Oc1c(Cl)cc(Cl)c(Cl)c1Cc1c(O)c(Cl)cc(Cl)c1Cl`: 26.8% (active); `CC(C)(C)N1C(=O)[C@H]2[C@@H](c3ccc(Br)cc3)N3C(=O)N(c4ccc(Br)cc4)C(=O)[C@@]3(Cc3ccccc3)[C@H]2C1=O`: 35.6% (active); `O=C(CCCN1C(=O)/C(=C\c2ccco2)SC1=S)Nc1cccc2ccccc12`: 28.5% (active).
Take `S=C(Nc1ccc(Cl)c(Cl)c1)NC1CCN(Cc2ccccc2)CC1`: the inhibition is 28.5% (active).
As for `CC(=O)c1c(C)[nH]c(C(=O)N2CCN(c3cc(Cl)ccc3C)CC2)c1C`, the figure is 34% (active).
As for `Oc1c(C(c2ccccn2)N2CCC(Cc3ccccc3)CC2)cc(Cl)c2cccnc12` (stereo not given), the figure is 33.2% (active); as for `COc1ccc(-n2nc(C(=O)c3cccs3)cc(-c3nc4ccccc4[nH]3)c2=N)cc1`, 30.8% (active); as for `O=C(Nc1ccc(Cl)cc1)Nc1csc([N+](=O)[O-])c1`, 30.6% (active).
For `CCC(=O)NC(c1ccccc1OC)c1ccc2cccnc2c1O` (stereo not given), the inhibition is 32.5% (active).
On to `CCN(CC)c1ccc(/C=N/NC(=O)CCC(=O)NCc2ccccc2)c(O)c1`, for which the inhibition was 33.7% (active).
On to `COc1cc(C(=O)N/N=C(\Cc2ncc[nH]2)c2ccccc2)cc(OC)c1OC`, for which the inhibition was 23.7% (active).
As for `CCN(CC)C(=O)CN1C(=O)/C(=C/c2ccccc2)SC1=S`, the figure is 27.6% (active); as for `C=CCNC(=S)N/N=C(\C)c1ccccn1`, 31.6% (active); as for `COC(=O)c1cccc(C23CC4(C2)[C@H](CN(Cc2ccc(C(F)(F)F)cc2)[C@@H]4c2ccccc2)C3c2ccc(C(F)(F)F)cc2)c1` (stereo not given in full), 23.6% (active).
Next, `O=C(CCCl)Nc1nc2c(s1)CCc1ccccc1-2`: 24.6% (active).
As for `ClC(Cl)(Cl)c1nc2ccccc2n2nncc12`, the figure is 31.8% (active); as for `O=C(NC(Cc1c[nH]c2ccccc12)C(=O)Nc1ccc(F)c([N+](=O)[O-])c1)c1cccs1` (stereo not given), 24.8% (active).
On to `Oc1ccc(N=Nc2ccccc2C(F)(F)F)c2cccnc12`, for which the inhibition is 23.3% (active).
As for `CC(=O)c1ccc(Sc2nnnn2-c2ccccc2)c([N+](=O)[O-])c1`, the figure is 30.1% (active); as for `Cc1cccc(Cn2nc(C(C)(C)C)cc2C(=O)Nc2ccc(F)cc2)c1`, 31.2% (active); as for `CC1=NN(c2ccccc2)C(=O)/C1=C\C=C\c1ccccc1`, 28.9% (active).
As for `Cc1ccc(O)c(N=Nc2nccs2)c1`, the figure is 23.2% (active); as for `CN(C)CCCNC(=S)NCC(c1ccc(Cl)cc1Cl)c1c[nH]c2ccccc12` (stereo not given), 29.2% (active).
As for `COc1cccc(-c2nnc(NC(=O)c3ccc(S(=O)(=O)N(CC(C)C)CC(C)C)cc3)o2)c1`, the figure is 24.3% (active); as for `Cc1cc(C(=O)NC2CCCc3c2cnn3-c2cccc(C)c2C)no1` (stereo not given), 23.6% (active).
As for `N#CCSc1nc2c(sc(=S)n2Cc2ccco2)c(=O)n1-c1ccc(F)cc1`, the inhibition was 31.6% (active).
As for `O=C(CCS(=O)(=O)c1ccc(Cl)cc1)Nc1nc(-c2ccncc2)cs1`, the figure is 25.6% (active); as for `CC(Oc1cccc(Br)c1)C(=O)NNC(=O)c1ccccn1` (stereo not given), 35.8% (active).
Consider `CC(C)(C)c1cc(Cl)c(O)c(NC(=S)NC(=O)c2cccnc2)c1`, for which the inhibition is 35.2% (active).
Next, `O=C(N/N=C/c1ccc(O)c2ncccc12)c1cccc(Br)c1`: 32.5% (active).
Next, `CC(C)Cc1nc(Nc2ccc(S(=O)(=O)N3CCCC3)cc2)c2nnn(Cc3ccccc3)c2n1`: 24.1% (active); `CCCCN1/C(=C/c2ccc3ccccc3[n+]2CC)Sc2ccccc21`: 32.5% (active).
As for `O=C(NC(Nc1ncc(S(=O)(=O)c2ccc([N+](=O)[O-])cc2)s1)(C(F)(F)F)C(F)(F)F)c1ccc(Cl)cc1`, the inhibition was 29.5% (active).
Next, `CCn1c(-c2ccc(C)cc2)nn(CC(=O)NCCc2ccccc2)c1=S`: 31.4% (active).
As for `CC1(C)Cc2ccccc2C2=NNC(=O)C2=N1`, the figure is 29.2% (active); as for `COc1ccc(C(=O)C(CN2CCOCC2)c2ccccc2)cc1` (stereo not given), 27.4% (active).
With `CCOC(=O)c1c(CN(C)C)n(C)c2c(O)c(N=NC(N)=O)c3ccc(Br)cc3c12`, the inhibition was 27.9% (active).
